PubChem BioAssay AID1159580 (chemical genetic matrix, 2015)
In all, about 5,500 compounds went through this assay and about 2,000 (36%) were called active. Another 18% or so got no clear call; they are omitted. Rule as the data show it: active = normalized growth mostly below about 0.91 (no sharp cut-off); inconclusive = no clear call, values can overlap the other calls; inactive = mostly above about 0.92. This is one part of the list.

Assay: chemical genetic growth profiling, strain panel (AID 1159580);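 also: tested at 20 µM; growth read once vehicle control cultures reached saturation at 30 °C; 1 = growth at the plate median or of vehicle wells; lower values mean less growth of the strain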
Details: growth OD

Measured: normalized growth

C=C1C2CCC3(C)C(c4ccoc4)OC(=O)CC13OC1CC(OC(C)=O)C(C)(C)C(CC(=O)OC)C12C (configuration not stated)
inactive: S. cerevisiae deletion strains, locus YAL021C, strain ccr4, stronger effect = lower value 1.02 | S. cerevisiae deletion strains, locus YAL026C, strain drs2, stronger effect = lower value 1.01 | S. cerevisiae deletion strains, locus YAL030W, strain snc1, stronger effect = lower value 1 | S. cerevisiae deletion strains, locus YBL061C, strain skt5, stronger effect = lower value 0.993 | S. cerevisiae deletion strains, locus YBR009C, strain hhf1, stronger effect = lower value 1 | S. cerevisiae deletion strains, locus YBR021W, strain FUR4, stronger effect = lower value 1 | S. cerevisiae deletion strains, locus YBR023C, strain chs3, stronger effect = lower value 1 | S. cerevisiae deletion strains, locus YBR171W, strain sec66, stronger effect = lower value 1.01 | S. cerevisiae deletion strains, locus YBR229C, strain ROT2, stronger effect = lower value 1 | S. cerevisiae deletion strains, locus YBR231C, strain swc5, stronger effect = lower value 1.02 | S. cerevisiae deletion strains, locus YBR279W, strain paf1, stronger effect = lower value 1.01 | S. cerevisiae deletion strains, locus YCL011C, strain gbp2, stronger effect = lower value 1 | S. cerevisiae deletion strains, locus YCL016C, strain dcc1, stronger effect = lower value 1 | S. cerevisiae deletion strains, locus YCL029C, strain bik1, stronger effect = lower value 0.995 | S. cerevisiae deletion strains, locus YCL061C, strain MRC1, stronger effect = lower value 1.01 | S. cerevisiae deletion strains, locus YCL069W, strain vba3, stronger effect = lower value 1 | S. cerevisiae deletion strains, locus YCR088W, strain abp1, stronger effect = lower value 1.01 | S. cerevisiae deletion strains, locus YDL005C, strain med2, stronger effect = lower value 0.985 | S. cerevisiae deletion strains, locus YDL035C, strain GPR1, stronger effect = lower value 0.993 | S. cerevisiae deletion strains, locus YDL040C, strain nat1, stronger effect = lower value 1.01 | S. cerevisiae deletion strains, locus YDL074C, strain BRE1, stronger effect = lower value 1.02 | S. cerevisiae deletion strains, locus YDL101C, strain DUN1, stronger effect = lower value 1 | S. cerevisiae deletion strains, locus YDL185W, strain tfp1, stronger effect = lower value 0.999 | S. cerevisiae deletion strains, locus YDL192W, strain arf1, stronger effect = lower value 0.985 | S. cerevisiae deletion strains, locus YDR001C, strain nth1, stronger effect = lower value 1.01 | S. cerevisiae deletion strains, locus YDR069C, strain doa4, stronger effect = lower value 1.01 | S. cerevisiae deletion strains, locus YDR101C, strain arx1, stronger effect = lower value 1.05 | S. cerevisiae deletion strains, locus YDR137W, strain rgp1, stronger effect = lower value 0.899 | S. cerevisiae deletion strains, locus YDR159W, strain sac3, stronger effect = lower value 1.03 | S. cerevisiae deletion strains, locus YDR162C, strain NBP2, stronger effect = lower value 0.991 | S. cerevisiae deletion strains, locus YDR195W, strain ref2 1 | S. cerevisiae deletion strains, locus YDR297W, strain sur2, stronger effect = lower value 1.02 | S. cerevisiae deletion strains, locus YDR318W, strain mcm21, stronger effect = lower value 0.992 | S. cerevisiae deletion strains, locus YDR334W, strain swr1, stronger effect = lower value 1.03 | S. cerevisiae deletion strains, locus YDR335W, strain msn5, stronger effect = lower value 1 | S. cerevisiae deletion strains, locus YDR388W, stronger effect = lower value 1 | S. cerevisiae deletion strains, locus YDR392W, strain spt3, stronger effect = lower value 1.01 | S. cerevisiae deletion strains, locus YDR502C, strain sam2, stronger effect = lower value 0.994 | S. cerevisiae deletion strains, locus YEL003W, strain gim4, stronger effect = lower value 1.01 | S. cerevisiae deletion strains, locus YEL037C, strain rad23, stronger effect = lower value 1.02 | S. cerevisiae deletion strains, locus YEL061C, strain CIN8 (second series), stronger effect = lower value 1.01 | S. cerevisiae deletion strains, locus YEL061C, strain CIN8, stronger effect = lower value 1 | S. cerevisiae deletion strains, locus YER015W, strain faa2, stronger effect = lower value 1.01 | S. cerevisiae deletion strains, locus YER016W, strain bim1, stronger effect = lower value 1.01 | S. cerevisiae deletion strains, locus YER110C, stronger effect = lower value 0.99 | S. cerevisiae deletion strains, locus YER111C, strain swi4, stronger effect = lower value 0.988 | S. cerevisiae deletion strains, locus YER155C, strain BEM2 (second series), stronger effect = lower value 1.02 | S. cerevisiae deletion strains, locus YER155C, strain BEM2, stronger effect = lower value 1.01 | S. cerevisiae deletion strains, locus YER167W, strain BCK2, stronger effect = lower value 1.01 | S. cerevisiae deletion strains, locus YFR010W, strain ubp6, stronger effect = lower value 1.01 | S. cerevisiae deletion strains, locus YGL078C, strain dbp3, stronger effect = lower value 1.01 | S. cerevisiae deletion strains, locus YGL086W, strain mad1, stronger effect = lower value 0.998 | S. cerevisiae deletion strains, locus YGL167C, strain pmr1, stronger effect = lower value 1.01 | S. cerevisiae deletion strains, locus YGL173C, strain kem1, stronger effect = lower value 0.998 | S. cerevisiae deletion strains, locus YGL227W, strain vid30, stronger effect = lower value 1 | S. cerevisiae deletion strains, locus YGL240W, strain doc1, stronger effect = lower value 0.991 | S. cerevisiae deletion strains, locus YGL248W, strain PDE1, stronger effect = lower value 0.993 | S. cerevisiae deletion strains, locus YGL253W, strain hxk2, stronger effect = lower value 0.981 | S. cerevisiae deletion strains, locus YGR135W, strain pre9, stronger effect = lower value 0.983 | S. cerevisiae deletion strains, locus YGR252W, strain gcn5, stronger effect = lower value 0.923 | S. cerevisiae deletion strains, locus YHR013C, strain ard1, stronger effect = lower value 1.01 | S. cerevisiae deletion strains, locus YHR027C, strain rpn1, stronger effect = lower value 1.02 | S. cerevisiae deletion strains, locus YHR030C, strain SLT2, stronger effect = lower value 1.01 | S. cerevisiae deletion strains, locus YHR079C, strain IRE1 (second series), stronger effect = lower value 1 | S. cerevisiae deletion strains, locus YHR094C, strain hxt1, stronger effect = lower value 0.999 | S. cerevisiae deletion strains, locus YHR129C, strain ARP1, stronger effect = lower value 1.01 | S. cerevisiae deletion strains, locus YHR142W, strain chs7, stronger effect = lower value 0.99 | S. cerevisiae deletion strains, locus YHR200W, strain rpn10, stronger effect = lower value 1 | S. cerevisiae deletion strains, locus YIL066C, strain RNR3, stronger effect = lower value 1.01 | S. cerevisiae deletion strains, locus YIL073C, strain SPO22, stronger effect = lower value 0.973 | S. cerevisiae deletion strains, locus YIL125W, strain kgd1, stronger effect = lower value 0.998 | S. cerevisiae deletion strains, locus YIR030C, strain dcg1, stronger effect = lower value 0.998 | S. cerevisiae deletion strains, locus YJL092W, strain hpr5, stronger effect = lower value 1.02 | S. cerevisiae deletion strains, locus YJL095W, strain BCK1 (second series), stronger effect = lower value 1.02 | S. cerevisiae deletion strains, locus YJL095W, strain BCK1, stronger effect = lower value 1.01 | S. cerevisiae deletion strains, locus YJL115W, strain asf1, stronger effect = lower value 1.01 | S. cerevisiae deletion strains, locus YJL129C, strain trk1, stronger effect = lower value 0.969 | S. cerevisiae deletion strains, locus YJL134W, strain LCB3, stronger effect = lower value 1.01 | S. cerevisiae deletion strains, locus YJL154C, strain vps35, stronger effect = lower value 1.03 | S. cerevisiae deletion strains, locus YJL164C, strain tpk1, stronger effect = lower value 0.997 | S. cerevisiae deletion strains, locus YJL166W, strain qcr8, stronger effect = lower value 1.02 | S. cerevisiae deletion strains, locus YJL168C, strain set2, stronger effect = lower value 0.998 | S. cerevisiae deletion strains, locus YJL187C, strain SWE1 (second series), stronger effect = lower value 1 | S. cerevisiae deletion strains, locus YJR043C, strain POL32, stronger effect = lower value 1.02 | S. cerevisiae deletion strains, locus YKL160W, strain elf1, stronger effect = lower value 1.01 | S. cerevisiae deletion strains, locus YKR001C, strain vps1, stronger effect = lower value 1.02 | S. cerevisiae deletion strains, locus YKR026C, strain gcn3, stronger effect = lower value 1 | S. cerevisiae deletion strains, locus YKR091W, strain srl3, stronger effect = lower value 1 | S. cerevisiae deletion strains, locus YLL001W, strain dnm1, stronger effect = lower value 1.01 | S. cerevisiae deletion strains, locus YLL026W, stronger effect = lower value 1 | S. cerevisiae deletion strains, locus YLL041C, strain sdh2, stronger effect = lower value 1 | S. cerevisiae deletion strains, locus YLR027C, strain aat2, stronger effect = lower value 0.991 | S. cerevisiae deletion strains, locus YLR039C, strain RIC1, stronger effect = lower value 0.988 | S. cerevisiae deletion strains, locus YLR058C, strain SHM2, stronger effect = lower value 1 | S. cerevisiae deletion strains, locus YLR102C, strain apc9, stronger effect = lower value 1.01 | S. cerevisiae deletion strains, locus YLR221C, strain rsa3, stronger effect = lower value 0.995 | S. cerevisiae deletion strains, locus YLR258W, strain gsy2, stronger effect = lower value 0.994 | S. cerevisiae deletion strains, locus YLR262C, strain YPT6 (second series), stronger effect = lower value 0.972 | S. cerevisiae deletion strains, locus YLR262C, strain YPT6, stronger effect = lower value 0.933 | S. cerevisiae deletion strains, locus YLR268W, strain sec22, stronger effect = lower value 0.984 | S. cerevisiae deletion strains, locus YLR320W, strain mms22, stronger effect = lower value 1.01 | S. cerevisiae deletion strains, locus YLR342W, strain FKS1, stronger effect = lower value 0.992 | S. cerevisiae deletion strains, locus YLR357W, strain rsc2, stronger effect = lower value 1.02 | S. cerevisiae deletion strains, locus YLR370C, strain arc18, stronger effect = lower value 0.998 | S. cerevisiae deletion strains, locus YLR371W, strain rom2, stronger effect = lower value 1.01 | S. cerevisiae deletion strains, locus YLR384C, strain iki3, stronger effect = lower value 1.01 | S. cerevisiae deletion strains, locus YLR418C, strain cdc73, stronger effect = lower value 0.983 | S. cerevisiae deletion strains, locus YML016C, strain PPZ1, stronger effect = lower value 1.03 | S. cerevisiae deletion strains, locus YML032C, strain rad52, stronger effect = lower value 0.999 | S. cerevisiae deletion strains, locus YML120C, strain ndi1, stronger effect = lower value 1.01 | S. cerevisiae deletion strains, locus YML124C, strain tub3, stronger effect = lower value 0.993 | S. cerevisiae deletion strains, locus YMR058W, strain fet3, stronger effect = lower value 1.02 | S. cerevisiae deletion strains, locus YMR078C, strain ctf18, stronger effect = lower value 0.988 | S. cerevisiae deletion strains, locus YMR125W, strain sto1, stronger effect = lower value 1.01 | S. cerevisiae deletion strains, locus YMR129W, stronger effect = lower value 1 | S. cerevisiae deletion strains, locus YMR205C, strain PFK2, stronger effect = lower value 0.97 | S. cerevisiae deletion strains, locus YMR223W, strain ubp8, stronger effect = lower value 0.991 | S. cerevisiae deletion strains, locus YMR231W, strain pep5, stronger effect = lower value 1 | S. cerevisiae deletion strains, locus YMR307W, strain GAS1, stronger effect = lower value 1.03 | S. cerevisiae deletion strains, locus YNL067W, strain RPL9B, stronger effect = lower value 0.998 | S. cerevisiae deletion strains, locus YNL071W, strain lat1, stronger effect = lower value 1.01 | S. cerevisiae deletion strains, locus YNL153C, strain GIM3, stronger effect = lower value 1.02 | S. cerevisiae deletion strains, locus YNL209W, strain ssb2, stronger effect = lower value 1.02 | S. cerevisiae deletion strains, locus YNL233W, strain BNI4, stronger effect = lower value 1 | S. cerevisiae deletion strains, locus YNL248C, strain rpa49, stronger effect = lower value 1.02 | S. cerevisiae deletion strains, locus YNL250W, strain rad50, stronger effect = lower value 0.982 | S. cerevisiae deletion strains, locus YNL271C, strain bni1, stronger effect = lower value 1 | S. cerevisiae deletion strains, locus YNL298W, strain CLA4, stronger effect = lower value 0.997 | S. cerevisiae deletion strains, locus YNL307C, strain MCK1, stronger effect = lower value 0.999 | S. cerevisiae deletion strains, locus YNL322C, strain KRE1 (second series), stronger effect = lower value 1.02 | S. cerevisiae deletion strains, locus YNR049C, strain mso1, stronger effect = lower value 1.02 | S. cerevisiae deletion strains, locus YNR052C, strain pop2, stronger effect = lower value 1.01 | S. cerevisiae deletion strains, locus YOL006C, strain TOP1, stronger effect = lower value 0.984 | S. cerevisiae deletion strains, locus YOL012C, strain htz1 1.69 | S. cerevisiae deletion strains, locus YOL147C, strain pex11, stronger effect = lower value 0.999 | S. cerevisiae deletion strains, locus YOR001W, strain rrp6, stronger effect = lower value 1.03 | S. cerevisiae deletion strains, locus YOR061W, strain CKA2, stronger effect = lower value 1.01 | S. cerevisiae deletion strains, locus YOR069W, strain VPS5, stronger effect = lower value 1.01 | S. cerevisiae deletion strains, locus YOR070C, strain gyp1, stronger effect = lower value 1.02 | S. cerevisiae deletion strains, locus YOR080W, strain dia2, stronger effect = lower value 1.01 | S. cerevisiae deletion strains, locus YOR083W, strain WHI5, stronger effect = lower value 1 | S. cerevisiae deletion strains, locus YOR106W, strain vam3, stronger effect = lower value 0.999 | S. cerevisiae deletion strains, locus YOR136W, strain idh2, stronger effect = lower value 0.989 | S. cerevisiae deletion strains, locus YOR144C, strain elg1, stronger effect = lower value 1 | S. cerevisiae deletion strains, locus YOR184W, strain ser1, stronger effect = lower value 1 | S. cerevisiae deletion strains, locus YOR265W, strain rbl2, stronger effect = lower value 1.01 | S. cerevisiae deletion strains, locus YOR270C, strain vph1, stronger effect = lower value 0.951 | S. cerevisiae deletion strains, locus YOR290C, strain snf2, stronger effect = lower value 0.996 | S. cerevisiae deletion strains, locus YOR316C, strain cot1, stronger effect = lower value 1.01 | S. cerevisiae deletion strains, locus YPL051W, strain arl3, stronger effect = lower value 1.01 | S. cerevisiae deletion strains, locus YPL078C, strain atp4, stronger effect = lower value 1 | S. cerevisiae deletion strains, locus YPL106C, strain sse1, stronger effect = lower value 0.989 | S. cerevisiae deletion strains, locus YPL240C, strain hsp82, stronger effect = lower value 1.02 | S. cerevisiae deletion strains, locus YPR119W, strain clb2, stronger effect = lower value 0.998 | S. cerevisiae deletion strains, locus YPR141C, strain kar3, stronger effect = lower value 1.01 | S. cerevisiae deletion strains, locus YPR163C, strain tif3, stronger effect = lower value 0.991 | S. cerevisiae deletion strains, locus YPR167C, strain met16, stronger effect = lower value 1 | S. cerevisiae deletion strains, strain wtn01, stronger effect = lower value 0.983 | S. cerevisiae strains, strain wild type, stronger effect = lower value 1.01
active: S. cerevisiae deletion strains, locus YKL068W, stronger effect = lower value 1.17 [resistant] | S. cerevisiae deletion strains, locus YKL085W, strain MDH1 (second series), stronger effect = lower value 1.08 [resistant] | S. cerevisiae deletion strains, locus YKL085W, strain MDH1, stronger effect = lower value 1.08 [resistant]
